# Results: PubChem BioAssay
# For part of these data: Measured potencies and affinities stand elsewhere. The source made the active and inactive calls.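 Rule for the calls, unless noted: active = primary screen active and over 50% activation in each of two duplicate runs; inactive = the rest.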
# How the values were obtained:
# [1] = test system: TRPC4 beta (transient receptor potential cation channel C4), mouse; experiment: TRPC4 cation channel opening, retest – cell-based, Fluo4 calcium, HEK293 TRPC4beta/mu-opioid, duplicates, 10 µM, confirmation (AID 2426;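 active = fluorescence ratio normalized to control raised more than 50% in primary screen plus both repeat runs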;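 for activation: percent rise of integrated ratio over buffer wells lacking compound which define 0%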); conditions: Fluo4 calcium fluorescence, at 10 µM; hits give high values
# [2] = test system: transient receptor potential cation channel C4 beta (TRPC4), mouse; experiment: TRPC4 cation channel opening, second retest – cell-based, second round, Fluo4, HEK293 TRPC4beta/mu-opioid, 1 µM, confirmation (AID 2461); conditions: Fluo4 calcium fluorescence, at 1 µM; hits give high values;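 for activation: 0% = wells without test compound as baseline of integrated fluorescence ratio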
# [3] = test system: TRPC4 (transient receptor potential cation channel C4 beta), mouse; experiment: potentiation of DAMGO EC20 TRPC4 response – cell-based, second round, Fluo-4, HEK293 TRPC4beta/mu-opioid, 1 µM, confirmation (AID 2554;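 active = primary screen hit whose fluorescence ratio, in both repeats, exceeds the weak agonist control mean by 3 SD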); conditions: DAMGO EC20, Fluo-4 calcium flux, at 1 µM; hits give high values
# [4] = test system: TRPC4 beta (transient receptor potential cation channel C4), mouse; experiment: potentiation of DAMGO EC20 TRPC4 response – cell-based, Fluo-4, HEK293 TRPC4beta/mu-opioid, confirmation (AID 2555;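 active = primary screen hit whose calcium fluorescence ratio, in both repeats, exceeds the weak agonist control mean by 3 SD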); conditions: DAMGO EC20, Fluo-4 calcium flux, at 10 µM; hits give high values
# [5] = target: Short transient receptor potential channel 4 (Mus musculus) (UniProt Q9QUQ5); experiment: blockers of DAMGO-evoked TRPC4 calcium flux – cell-based, Fluo4, HEK293 TRPC4beta/mu-opioid, confirmation (AID 2636;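 active = calcium signal cut by more than 3 SD below the full-agonist control yet still positive, in both repeats and the earlier primary screen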); conditions: at 10 µM; hits give high values
# Sequence of Short transient receptor potential channel 4 (Mus musculus) (Q9QUQ5 whole entry, looked up): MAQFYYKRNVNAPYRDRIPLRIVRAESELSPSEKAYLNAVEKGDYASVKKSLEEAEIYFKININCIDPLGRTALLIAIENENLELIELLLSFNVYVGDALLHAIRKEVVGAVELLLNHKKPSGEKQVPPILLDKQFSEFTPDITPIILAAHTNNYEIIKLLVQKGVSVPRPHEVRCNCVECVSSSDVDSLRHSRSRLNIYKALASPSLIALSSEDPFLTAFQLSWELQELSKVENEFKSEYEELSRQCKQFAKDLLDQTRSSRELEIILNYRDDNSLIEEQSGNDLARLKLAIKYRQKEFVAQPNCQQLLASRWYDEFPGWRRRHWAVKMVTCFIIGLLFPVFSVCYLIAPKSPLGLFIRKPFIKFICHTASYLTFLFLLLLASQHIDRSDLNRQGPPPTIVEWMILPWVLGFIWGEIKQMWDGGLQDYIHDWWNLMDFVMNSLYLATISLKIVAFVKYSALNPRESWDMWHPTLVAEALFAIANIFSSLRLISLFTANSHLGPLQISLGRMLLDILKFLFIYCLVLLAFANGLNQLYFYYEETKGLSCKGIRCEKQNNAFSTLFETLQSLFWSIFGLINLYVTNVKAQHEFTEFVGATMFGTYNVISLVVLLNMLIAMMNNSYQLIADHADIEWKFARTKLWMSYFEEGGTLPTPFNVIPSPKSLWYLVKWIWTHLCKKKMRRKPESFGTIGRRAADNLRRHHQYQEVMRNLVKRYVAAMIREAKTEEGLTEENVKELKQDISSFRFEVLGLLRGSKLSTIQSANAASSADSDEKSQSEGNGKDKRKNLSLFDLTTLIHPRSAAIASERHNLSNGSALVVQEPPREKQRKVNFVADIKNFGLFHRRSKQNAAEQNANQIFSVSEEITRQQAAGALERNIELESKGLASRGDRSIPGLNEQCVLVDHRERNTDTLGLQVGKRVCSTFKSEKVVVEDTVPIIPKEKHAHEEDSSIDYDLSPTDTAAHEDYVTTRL
# [6] = target: Short transient receptor potential channel 4 (Mus musculus) (UniProt Q9QUQ5); experiment: blockers of DAMGO-evoked TRPC4 calcium flux – cell-based, second round, Fluo4, HEK293 TRPC4beta/mu-opioid, 1 µM, confirmation (AID 2637;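 active = calcium signal ratio cut to more than 3 SD under the fully stimulated control mean yet still positive, in both repeats and the primary screen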); conditions: at 1 µM; hits give high values
# [7] = target: Short transient receptor potential channel 4 (Mus musculus) (UniProt Q9QUQ5); experiment: potentiation of DAMGO-evoked TRPC4 calcium signal – cell-based, HEK293 TRPC4/mu-opioid, Fluo-4 calcium, EC20 DAMGO, dose response (AID 434941;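 active = earlier screen potentiator hit that boosts the TRPC4 ion channel at some dose, with a dose response; inactive = no potentiation, no dose response, or not a prior hit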;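 note: calcium entry triggered by an EC20 dose of DAMGO at the co-expressed mu-opioid receptor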)
# [8] = target: Short transient receptor potential channel 4 (Mus musculus) (UniProt Q9QUQ5); experiment: block of DAMGO-driven TRPC4 calcium entry – cell-based, HEK293 TRPC4/mu-opioid, Fluo-4 calcium, dose response (AID 434942;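 active = primary screen inhibitor hit that blocks the TRPC4 channel at some tested dose, yielding a dose curve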)
# [9] = target: Short transient receptor potential channel 6 (Mus musculus) (UniProt Q61143); experiment: TRPC6 blockade by TRPC4 inhibitor hits – cell-based, HEK293, membrane potential dye, duplicate, selectivity assay for TRPC4 inhibitor project, confirmation (AID 434948;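 active = active in primary screen and both duplicates, each dropping signal beyond three positive-control SD with fluorescence still positive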); conditions: HEK293 TRPC6, membrane potential dye fluorescence, at 10 µM, stimulated with maximal-effect acetylcholine; hits give high values
# Sequence of Short transient receptor potential channel 6 (Mus musculus) (Q61143 whole entry, looked up): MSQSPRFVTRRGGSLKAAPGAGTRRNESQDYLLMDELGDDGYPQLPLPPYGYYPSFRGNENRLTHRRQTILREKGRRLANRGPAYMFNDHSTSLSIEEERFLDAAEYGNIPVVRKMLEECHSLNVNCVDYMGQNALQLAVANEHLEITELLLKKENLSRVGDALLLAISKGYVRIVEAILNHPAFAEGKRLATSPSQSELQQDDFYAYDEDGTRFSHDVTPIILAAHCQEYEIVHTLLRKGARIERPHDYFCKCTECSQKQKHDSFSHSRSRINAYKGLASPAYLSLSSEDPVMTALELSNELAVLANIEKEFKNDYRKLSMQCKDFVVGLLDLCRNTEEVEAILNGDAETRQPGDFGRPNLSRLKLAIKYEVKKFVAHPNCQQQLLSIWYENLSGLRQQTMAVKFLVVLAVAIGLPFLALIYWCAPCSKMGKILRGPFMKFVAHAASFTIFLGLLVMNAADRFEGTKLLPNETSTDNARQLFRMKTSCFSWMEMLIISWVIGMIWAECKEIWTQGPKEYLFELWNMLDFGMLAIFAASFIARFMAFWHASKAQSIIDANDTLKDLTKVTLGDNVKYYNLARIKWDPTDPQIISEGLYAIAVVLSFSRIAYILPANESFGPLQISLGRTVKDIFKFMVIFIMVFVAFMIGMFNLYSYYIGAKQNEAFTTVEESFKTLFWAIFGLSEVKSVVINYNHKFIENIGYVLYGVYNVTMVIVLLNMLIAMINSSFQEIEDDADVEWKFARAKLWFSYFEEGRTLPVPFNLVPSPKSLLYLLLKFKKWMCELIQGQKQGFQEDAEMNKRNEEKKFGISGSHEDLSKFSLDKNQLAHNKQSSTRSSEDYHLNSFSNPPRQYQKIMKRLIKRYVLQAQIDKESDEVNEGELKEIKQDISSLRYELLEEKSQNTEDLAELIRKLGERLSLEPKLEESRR
# [10] = target: Short transient receptor potential channel 6 (Mus musculus) (UniProt Q61143); experiment: TRPC6 opening by TRPC4 activator hits – cell-based, HEK293, membrane potential dye, duplicate, selectivity assay for TRPC4 activator project, confirmation (AID 434950;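 active = membrane potential signal rise above negative control mean plus 3 SD in both duplicates, also active in the earlier TRPC4 screen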;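 for activation: 0% = buffer only wells and 100% = acetylcholine maximal-effect wells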); conditions: HEK293 TRPC6, membrane potential fluorescence, at 10 µM; activation: hits give high values; outcome: activation
# [11] = target: Short transient receptor potential channel 6 (Mus musculus) (UniProt Q61143); experiment: positive modulators of mouse TRPC6 channel – HEK293 cells, membrane potential dye, duplicate, selectivity assay for TRPC4 potentiator project, confirmation (AID 434952;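 active = compound raising the membrane signal above positive-control mean plus 3 SD in both repeats, and a primary screen hit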); conditions: HEK293 TRPC6, membrane potential dye fluorescence, at 10 µM, maximal acetylcholine added after compound; hits give high values
# [12] = target: Short transient receptor potential channel 4 (Mus musculus) (UniProt Q9QUQ5); experiment: calcium flux activators in TRPC4/5HT1a cells, counter-screen for TRPC4 activator project, cell-based, second counter screen, HEK293 TRPC4/5HT1a, Fluo-4 (AID 434977;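 active = calcium signal rise above buffer-control mean plus 5 SD in both duplicates, and also a hit in the primary screen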;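 for activation: plate controls were assay buffer for no effect and maximal serotonin response for full effect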); conditions: Fluo-4 calcium flux, at 10 µM; hits give high values
# [13] = serotonin-gated TRPC4 signal block – cell-based, second counter screen, HEK293 TRPC4/5HT1a, Fluo-4, counter-screen for TRPC4 inhibitor project, confirmation (AID 434978;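 active = primary screen active whose calcium signal fell more than 3 SD beyond the full-serotonin control mean in both duplicate plates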;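 note: serotonin given first at submaximal then at maximal dose after compound preincubation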); conditions: Fluo-4 calcium flux, at 10 µM, serotonin added to trigger calcium flux; hits give high values
# [14] = test system: TRPC4 (mouse), co-expressed with 5HT1a in HEK293; experiment: enhancement of serotonin-evoked TRPC4 response – cell-based, second counter screen, HEK293 TRPC4/5HT1a, Fluo-4, counter-screen for TRPC4 potentiator project, confirmation (AID 434979;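 active = signal rise over 3 SD above mean of control wells given weak agonist, in both repeats and first screen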); conditions: Fluo-4 calcium flux, at 10 µM, serotonin added at its EC20 dose; hits give high values
# [15] = nonspecific calcium rise without TRPC4 – cell-based, HEK293 mu-opioid receptor line, counter-screen for TRPC4 activator project, confirmation (AID 449723;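 active = hit in primary screen, with calcium signal over 5 SD above buffer well mean in both duplicates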;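 note: counter screen cells carry the mu-opioid receptor alone and lack TRPC4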); conditions: HEK293 mu-opioid cells, Fluo-4 calcium fluorescence, at 10 µM; hits give high values
# [16] = nonspecific potentiation of DAMGO calcium response – cell-based, HEK293 mu-opioid receptor line, counter-screen for TRPC4 allosteric potentiator project, confirmation (AID 449724;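 active = calcium signal rise more than 3 SD above the low-dose agonist control mean, in both duplicate plates and the primary screen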); conditions: HEK293 mu-opioid receptor cells, Fluo-4 calcium flux, at 10 µM, compound added before EC20 DAMGO stimulus; hits give high values
structure (smiles),measurement,setting,value
O=C(NCCCN1CCN(CCCNC(=O)c2ccc3c(c2)OCO3)CC1)c1ccc2c(c1)OCO2,activation,[1],112% (active)
same,activation,[2],76% (active)
same,outcome,[3],inactive
same,outcome,[4],inactive
same,outcome,[5],inactive
same,outcome,[6],inactive
same,outcome,[7],inactive
same,outcome,[8],inactive
same,outcome,[9],inactive
same,outcome,[10],inactive
same,outcome,[11],inactive
same,activation,[12],37.2% (active)
same,outcome,[13],inactive
same,outcome,[14],inactive
same,outcome,[15],inactive
same,outcome,[16],inactive
CN(C)C(CNC(=O)c1ccc2ccccc2n1)c1ccccc1 (stereo not given),activation,[1],61% (active)
same,outcome,[2],inactive
same,outcome,[3],inactive
same,outcome,[4],inactive
same,outcome,[5],inactive
same,outcome,[6],inactive
same,outcome,[7],inactive
same,outcome,[8],inactive
same,outcome,[9],inactive
same,activation,[10],54% (active)
same,outcome,[11],inactive
same,outcome,[12],inactive
same,outcome,[13],inactive
same,outcome,[14],inactive
same,outcome,[15],inactive
same,outcome,[16],inactive
Cc1onc(-c2c(F)cccc2Cl)c1C(=O)N1CCN(c2ncc(Br)cn2)CC1,activation,[1],109% (active)
same,outcome,[2],inactive
same,outcome,[3],inactive
same,outcome,[4],inactive
same,outcome,[5],inactive
same,outcome,[6],inactive
same,outcome,[7],inactive
same,outcome,[8],inactive
same,outcome,[9],inactive
same,activation,[10],42.5% (active)
same,outcome,[11],inactive
same,activation,[12],37.9% (active)
same,outcome,[13],inactive
same,outcome,[14],inactive
same,outcome,[15],inactive
same,outcome,[16],inactive
COc1ccc(-n2cc(CNCCc3ncc(C)[nH]3)c(-c3ccccc3Cl)n2)cc1,activation,[1],214% (active)
same,outcome,[2],inactive
same,outcome,[3],inactive
same,outcome,[4],inactive
same,outcome,[5],inactive
same,outcome,[6],inactive
same,outcome,[7],inactive
same,outcome,[8],inactive
same,outcome,[9],inactive
same,activation,[10],30% (active)
same,outcome,[11],inactive
same,outcome,[12],inactive
same,outcome,[13],inactive
same,outcome,[14],inactive
same,outcome,[15],inactive
same,outcome,[16],inactive
CN1CCN(c2ccc(C(F)(F)F)cc2NC(=O)Nc2ccccc2)CC1,activation,[1],103% (active)
same,outcome,[2],inactive
same,potentiation,[3],24% (active)
same,outcome,[4],inactive
same,outcome,[5],inactive
same,outcome,[6],inactive
same,outcome,[7],inactive
same,outcome,[8],inactive
same,outcome,[9],inactive
same,outcome,[10],inactive
same,outcome,[11],inactive
same,activation,[12],28.6% (active)
same,outcome,[13],inactive
same,potentiation,[14],33.3% (active)
same,outcome,[15],inactive
same,outcome,[16],inactive
CCN1CCN(c2ccc(S(=O)(=O)N3CCCCC3)cc2NC(=O)C(C)Oc2ccc(F)cc2)CC1 (stereo not given),activation,[1],185% (active)
same,outcome,[2],inactive
same,outcome,[3],inactive
same,outcome,[4],inactive
same,outcome,[5],inactive
same,outcome,[6],inactive
same,outcome,[7],inactive
same,outcome,[8],inactive
same,outcome,[9],inactive
same,activation,[10],32.5% (active)
same,outcome,[11],inactive
same,activation,[12],9.95% (active)
same,outcome,[13],inactive
same,outcome,[14],inactive
same,outcome,[15],inactive
same,outcome,[16],inactive
CC(C)c1ccc(NC(=S)N(C)CCc2ccccn2)cc1,outcome,[1],inactive
same,outcome,[2],inactive
same,outcome,[3],inactive
same,outcome,[4],inactive
same,outcome,[5],inactive
same,outcome,[6],inactive
same,outcome,[7],inactive
same,outcome,[8],inactive
same,outcome,[9],inactive
same,outcome,[10],inactive
same,outcome,[11],inactive
same,activation,[12],25.6% (active)
same,outcome,[13],inactive
same,outcome,[14],inactive
same,outcome,[15],inactive
same,outcome,[16],inactive
Cc1cc(C)cc(C(=O)N(CCc2ccccc2)C2=CC3CCC(C2)N3C)c1 (stereo not given),activation,[1],86% (active)
same,activation,[2],57% (active)
same,outcome,[3],inactive
same,outcome,[4],inactive
same,outcome,[5],inactive
same,outcome,[6],inactive
same,outcome,[7],inactive
same,outcome,[8],inactive
same,outcome,[9],inactive
same,activation,[10],67% (active)
same,outcome,[11],inactive
same,outcome,[12],inactive
same,outcome,[13],inactive
same,outcome,[14],inactive
same,outcome,[15],inactive
same,outcome,[16],inactive
CC(C)(C)c1cc(Cl)ccc1OCCn1ccnc1,activation,[1],57% (active)
same,outcome,[2],inactive
same,outcome,[3],inactive
same,outcome,[4],inactive
same,outcome,[5],inactive
same,outcome,[6],inactive
same,outcome,[7],inactive
same,outcome,[8],inactive
same,outcome,[9],inactive
same,outcome,[10],inactive
same,outcome,[11],inactive
same,activation,[12],17.9% (active)
same,outcome,[13],inactive
same,potentiation,[14],14.1% (active)
same,outcome,[15],inactive
same,outcome,[16],inactive
CCn1c(=O)cc(OCC(=O)NCCCN2CC(C)CC(C)C2)c2ccccc21 (stereo not given),activation,[1],80% (active)
same,activation,[2],73% (active)
same,outcome,[3],inactive
same,outcome,[4],inactive
same,outcome,[5],inactive
same,outcome,[6],inactive
same,outcome,[7],inactive
same,outcome,[8],inactive
same,outcome,[9],inactive
same,outcome,[10],inactive
same,outcome,[11],inactive
same,activation,[12],17.3% (active)
same,outcome,[13],inactive
same,outcome,[14],inactive
same,outcome,[15],inactive
same,outcome,[16],inactive
O=C(NCCc1cccc(Cl)c1)c1ccc(OC2CCN(Cc3ccccn3)CC2)cc1,activation,[1],69% (active)
same,outcome,[2],inactive
same,outcome,[3],inactive
same,outcome,[4],inactive
same,outcome,[5],inactive
same,outcome,[6],inactive
same,outcome,[7],inactive
same,outcome,[8],inactive
same,outcome,[9],inactive
same,activation,[10],43.5% (active)
same,outcome,[11],inactive
same,outcome,[12],inactive
same,outcome,[13],inactive
same,outcome,[14],inactive
same,outcome,[15],inactive
same,outcome,[16],inactive
CCOc1ccccc1CN1CCNC(=O)C1CC(=O)NCCc1ccccn1 (stereo not given),outcome,[1],inactive
same,outcome,[2],inactive
same,outcome,[3],inactive
same,outcome,[4],inactive
same,outcome,[5],inactive
same,outcome,[6],inactive
same,outcome,[7],inactive
same,outcome,[8],inactive
same,outcome,[9],inactive
same,activation,[10],23.5% (active)
same,outcome,[11],inactive
same,activation,[12],17.3% (active)
same,outcome,[13],inactive
same,outcome,[14],inactive
same,outcome,[15],inactive
same,outcome,[16],inactive
C=CCn1c(CCNC(=O)c2ccco2)nc2ccccc21,activation,[1],165% (active)
same,activation,[2],70% (active)
same,outcome,[3],inactive
same,outcome,[4],inactive
same,outcome,[5],inactive
same,outcome,[6],inactive
same,outcome,[7],inactive
same,outcome,[8],inactive
same,outcome,[9],inactive
same,outcome,[10],inactive
same,outcome,[11],inactive
same,activation,[12],55% (active)
same,outcome,[13],inactive
same,outcome,[14],inactive
same,outcome,[15],inactive
same,outcome,[16],inactive
CC1CCCCN1S(=O)(=O)c1ccc(C(=O)N(CCCN(C)C)c2nc3ccc(Br)cc3s2)cc1 (stereo not given),outcome,[1],inactive
same,outcome,[2],inactive
same,outcome,[3],inactive
same,outcome,[4],inactive
same,outcome,[5],inactive
same,outcome,[6],inactive
same,outcome,[7],inactive
same,outcome,[8],inactive
same,outcome,[9],inactive
same,outcome,[10],inactive
same,outcome,[11],inactive
same,activation,[12],21% (active)
same,outcome,[13],inactive
same,outcome,[14],inactive
same,activation,[15],14.9% (active)
same,outcome,[16],inactive
Cc1sc2ncnc(NCC(C)(C)N3CCOCC3)c2c1C,activation,[1],178% (active)
same,activation,[2],109% (active)
same,outcome,[3],inactive
same,outcome,[4],inactive
same,outcome,[5],inactive
same,outcome,[6],inactive
same,outcome,[7],inactive
same,outcome,[8],inactive
same,outcome,[9],inactive
same,outcome,[10],inactive
same,outcome,[11],inactive
same,activation,[12],62.7% (active)
same,outcome,[13],inactive
same,outcome,[14],inactive
same,outcome,[15],inactive
same,outcome,[16],inactive
